We go through 39 molecules from PubChem BioAssay (NCATS).

Records with an inconclusive call do not appear. Values without a mark were called inactive. Calls of active or inactive are those of the source. Calls come from the whole dose curve; as a rule, active = well fitted curve in the direction sought with a large enough effect; inconclusive = small, poorly fitted or top-dose-only effect, or another doubt; inactive = no such curve, though single readings can be large; an effect the other way counts as inactive or inconclusive.

The nature of one experiment: qHTS of pediatric cancer cell lines to identify multiple opportunities for drug repurposing: Primary screen for OHS-50 cells (AID 1347103).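 Note: plate controls were DMSO neutral control for no effect and bortezomib positive control for full effect; nearly all actives have a fitted effect of over 40% in size.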 To be noted: OHS-50 osteosarcoma viability, CellTiter-Glo luminescence, 48 h; series mostly up to 57.3 µM; activity change, negative = cytotoxic: at the top concentration. In outline:
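Cells (500-1,000/well) rested 5 h, then received compounds for 48 h; metabolically active cells were measured by CellTiter-Glo luminescence. Final concentrations spanned up to 46 µM (MIPE, 11-point) or 0.59 nM-46 µM (NPC, 8-point) in primary screens, 11-point in follow-ups.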
In general terms: Quantitative high-throughput screening tests each substance at several concentrations.
Turning to `Cc1cccc(Nc2cc(Cl)nc(SCC(=O)O)n2)c1C`, the “activity change, negative = cytotoxic” value was 18.2%. Same read-out and setting: the figure for `O=S(=O)(O)c1cc(I)c(O)c2ncccc12` is 10.7%. Consider `Cc1ncc(COP(=O)(O)O)c(C=O)c1O`, for which the “activity change, negative = cytotoxic” value was 4.21%. As for `Cc1cc(CC(=O)O)n(C)c1C(=O)c1ccc(Cl)cc1`, the “activity change, negative = cytotoxic” value was 8.08%. Same read-out and setting: the figure for `CCC(=O)Nc1ccc(O)cc1` is 3.83%. Still for that read-out and setting: the figure for `CN1[C@@H]2CC[C@H]1CC(OC(=O)C(O)c1ccccc1)C2` (stereo partly specified) is 3.77%; for `CCCCc1ncc(/C=C(\Cc2cccs2)C(=O)O)n1Cc1ccc(C(=O)O)cc1` it is -14.2%; for `NS(=O)(=O)c1cc2c(cc1C(F)(F)F)NC(Cc1ccccc1)NS2(=O)=O` (stereo unspecified) it is 23.4%. The same measure, in the same setting: the figure for `NC(N)=NCCC[C@H](N)C(=O)O` is -1.99% [at 6.18 µM]; for `CN(C)CCCO[C@@H]1[C@H]2OC(C)(C)O[C@H]2O[C@@H]1C(O)CO` (stereo partly specified) it is 19.3%; for `CC(=O)Oc1c(C)c(C)c2c(c1C)CC[C@@](C)(CCC[C@H](C)CCC[C@H](C)CCCC(C)C)O2` it is 5.16%. For `O=c1cc[nH]c(=O)[nH]1`, the “activity change, negative = cytotoxic” value is 11.2%. Same read-out and setting: the same measure for `Cn1c(=O)c2c(ncn2CC2OCCO2)n(C)c1=O`: 14.2%; for `N[C@@H](CSSC[C@H](N)C(=O)O)C(=O)O`: 6.93% [at 0.73 µM]; for `COc1cc(C)c(Cc2cnc(N)nc2N)cc1OC`: -18.2%. Turning to `Nc1ccc(S(=O)(=O)Nc2ccc(Cl)nn2)cc1`, the “activity change, negative = cytotoxic” value was 6.68%. On the same count and under the same terms, the same measure for `O=C1NS(=O)(=O)c2ccccc21`: 14%.

The next experiment can be described thus: qHTS of pediatric cancer cell lines to identify multiple opportunities for drug repurposing: Primary screen for RD cells (AID 1347104).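 For activity change, negative = cytotoxic: plate controls were DMSO for no effect and bortezomib for full effect.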 Note: nearly all actives have a fitted effect of over 55% in size. Note: potency is the fitted concentration of half-maximal effect. The conditions noted are these: RD rhabdomyosarcoma viability, CellTiter-Glo luminescence, 48 h; series mostly up to 46 µM; activity change, negative = cytotoxic: at the top concentration. In outline: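 Cells seeded at 500-1,000 cells/well in growth media, rested 5 hours at 37 degrees C, 5% CO2, then dosed; MIPE compounds at 11-point (from 0.78 nM) and NPC at 8-point (from 0.59 nM) final concentrations. Viability by CellTiter-Glo luminescence after 48 hours.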
As for `NS(=O)(=O)c1cc2c(cc1Cl)NC(CSCc1ccccc1)=NS2(=O)=O`, the “activity change, negative = cytotoxic” value was 1.92%.

Regarding `O=C1NC(=O)[C@@]2(CCOc3ccc(F)cc32)N1`, the “activity change, negative = cytotoxic” value was 3.11%.

On to `CC[N+](CC)(CC)CCOc1ccc(/C=C/c2ccccc2)cc1`, for which the Potency is 15 µM (active). Turning to `Cc1ccc(C(C)C)cc2c(C)ccc1-2`, the “activity change, negative = cytotoxic” value was 10.2%.

On to `Cc1c(Cl)cccc1Nc1ccccc1C(=O)O`, for which the “activity change, negative = cytotoxic” value was 0.425%.

As for `O=c1cc(CO)occ1O`, the “activity change, negative = cytotoxic” value is 9.52%. Regarding `C#CCN(C)Cc1ccccc1`, the “activity change, negative = cytotoxic” value is 16.2%. Take `CN(C)CCOC(C)(c1ccccc1)c1ccccn1` (stereo unspecified): the “activity change, negative = cytotoxic” value is 11.1%. As to `CCCOC(=O)c1ccccc1`, the “activity change, negative = cytotoxic” value was 13.7%. On the same count and under the same terms, the same measure for `CC1=C(CC(=O)O)c2cc(F)ccc2/C1=C\c1ccc(S(C)=O)cc1` (stereo unspecified): 9.1%; for `C[C@H](NC(CCc1ccccc1)C(=O)O)C(=O)N1CCC[C@H]1C(=O)O` (stereo partly specified): 8.95%. On the same count and under the same terms, the same measure for `CC(C)C(=O)c1c(C(C)C)nn2ccccc12`: 11.2%; for `C=Cc1c(C)c2cc3[nH]c(cc4nc(cc5nc(cc1[nH]2)C(C)=C5CCC(=O)O)C(CCC(=O)O)=C4C)c(C)c3C=C`: -6.92%; for `O=C(O)[C@@H]1CSCN1`: -7.05%. For the molecule `CC(=O)Nc1ccc(/C=N/NC(N)=S)cc1`, the “activity change, negative = cytotoxic” value was 1.28%. Still for that read-out and setting: the figure for `NC1CCN(c2cccc(Cl)n2)CC1` is -2.77%; for `C=CCn1c(=O)n([C@@H]2O[C@H](CO)[C@@H](O)[C@H]2O)c2nc(N)[nH]c(=O)c21` it is 20%. `Cc1cccc(C)c1NC(=O)CN(CC(=O)O)CC(=O)O`: the “activity change, negative = cytotoxic” value is 20.1%. On the same count and under the same terms, the figure for `COc1ccc(S(=O)(=O)Nc2nnc(CC(C)C)s2)cc1` is -2.55%; for `CC(C)(C)C(=O)NCCCC(=O)O` it is 10.3%; for `C[C@@H](O)[C@H](N)C(=O)O` it is 17% [at 16.1 µM].

On to `CC(O)CN(CCN(CC(C)O)CC(C)O)CC(C)O` (stereo unspecified), for which the “activity change, negative = cytotoxic” value is 14.6%. As to `Cc1cccc(Nc2cc(Cl)nc(SCC(=O)O)n2)c1C`, the “activity change, negative = cytotoxic” value was 18.4%. With `O=S(=O)(O)c1cc(I)c(O)c2ncccc12`, the “activity change, negative = cytotoxic” value is 4.34%. Same read-out and setting: the same measure for `Cc1ncc(COP(=O)(O)O)c(C=O)c1O`: 14.8%.

Turning to `Cc1cc(CC(=O)O)n(C)c1C(=O)c1ccc(Cl)cc1`, the “activity change, negative = cytotoxic” value was 14.5%. Same read-out and setting: the same measure for `CCC(=O)Nc1ccc(O)cc1`: 7.64%. On the same count and under the same terms, the same measure for `CN1[C@@H]2CC[C@H]1CC(OC(=O)C(O)c1ccccc1)C2` (stereo partly specified): 5.72%. Still for that read-out and setting: the same measure for `CCCCc1ncc(/C=C(\Cc2cccs2)C(=O)O)n1Cc1ccc(C(=O)O)cc1`: 14.3%; for `NS(=O)(=O)c1cc2c(cc1C(F)(F)F)NC(Cc1ccccc1)NS2(=O)=O` (stereo unspecified): 9.65%; for `NC(N)=NCCC[C@H](N)C(=O)O`: 2.4% [at 4.84 µM]. Take `CN(C)CCCO[C@@H]1[C@H]2OC(C)(C)O[C@H]2O[C@@H]1C(O)CO` (stereo partly specified): the “activity change, negative = cytotoxic” value is 8.65%. Consider `CC(=O)Oc1c(C)c(C)c2c(c1C)CC[C@@](C)(CCC[C@H](C)CCC[C@H](C)CCCC(C)C)O2`, for which the “activity change, negative = cytotoxic” value is 6.86%.

For the molecule `O=c1cc[nH]c(=O)[nH]1`, the “activity change, negative = cytotoxic” value was 8.56%. Still for that read-out and setting: the figure for `Cn1c(=O)c2c(ncn2CC2OCCO2)n(C)c1=O` is 9.93%; for `N[C@@H](CSSC[C@H](N)C(=O)O)C(=O)O` it is 5.61% [at 0.597 µM]; for `COc1cc(C)c(Cc2cnc(N)nc2N)cc1OC` it is 9.79%. On the same count and under the same terms, the same measure for `Nc1ccc(S(=O)(=O)Nc2ccc(Cl)nn2)cc1`: 0.813%; for `O=C1NS(=O)(=O)c2ccccc21`: 13.6%.
